Hit rate of the full screen: of about 48,000 compounds, about 13,000 (27%) showed an effect of 50% or more. Some of the results follow.
The molecules below were run on Wolbachia pipientis (assay: Anti-Wolbachia Cell-Based Screen). Conditions: 5 µM.
Assay type: functional
Parameters: scale not given: in the data most compounds retested in dose-response had high values

Structure (SMILES)	Percent Effect [%]
COc1c(C)cnc(CN(C)C(=O)c2cccc(NC(N)=O)c2)c1C	7.754
CCNc1c(C#N)c(=O)n(C)c(=O)n1C	7.391
COc1ccc(Cl)cc1CS(=O)(=O)CC(=O)N(C)Cc1ccccc1F	-1.573
COc1cc(C(=O)Nc2c(C)noc2C)ccc1C	5.924
O=C(Nc1ccccc1F)N1CCN(Cc2noc(C3CC3)n2)CC1	0.2085
N#Cc1cccc(NC(=O)CCn2nc(-c3cccs3)oc2=O)c1	113.1
CC(C)c1ccc(C(N)c2cccs2)cc1 (stereo unspecified)	-4.854
CN(C)Cc1cc(C2CCN(C(=O)C3CCCNC3)CC2)nn1C.Cl (stereo unspecified)	84.37
O=C(O)C(F)(F)F.O=C1CCC2(CCCN(C(=O)c3ccccn3)CC2)N1 (stereo unspecified)	-22.06
COCC1CN(C(=O)c2cccc(C)n2)Cc2nccn2C1.O=C(O)C(F)(F)F (stereo unspecified)	-3.838
Cc1ncc(-c2ccccn2)c(CCNC(=O)C2CCCC2)n1	121.3
CC(NC(=O)N1CCC(CC(N)=O)CC1)c1csc2ccccc12 (stereo unspecified)	-9.558
Cn1ccnc1C(=O)NCc1cnc2n1CCN(CC1CC1)CC2.O=C(O)C(F)(F)F.O=C(O)C(F)(F)F	88.03
Cc1ccc(S(=O)(=O)NCc2[nH]ncc2Br)cc1F	-12.16
Cc1n[nH]c(C)c1-c1c(C#N)c(N)nc2c1CCc1[nH]ccc1-2	9.181
COCCSCC(=O)NC1(c2cccc(Br)c2)CC1	-2.226
CS(=O)(=O)c1snnc1C1CCN(Cc2cccc(O)c2)CC1	145.1
CCCNC(=O)c1cccc2ncccc12	14.09
Cc1csc(CCNc2ccc(C#N)cn2)n1	-3.132
Cc1cc(C[C@@H]2COC[C@@H]2NC(=O)Cn2c(=O)oc3ccccc32)on1	-2.365
CCCC(=O)N(CCN1CCOCC1)c1nc2c(OC)ccc(C)c2s1.Cl	15.71
CC(C)OCCNC(=O)C1CCC(=O)N(C2CCCC2)C1 (stereo unspecified)	-13.5
CCC(C(=O)NCc1ccncc1)N(c1ccccc1)S(C)(=O)=O (stereo unspecified)	-24.56
Cc1n[nH]c(SCC(=O)NC(c2ccccn2)C(C)C)n1 (stereo unspecified)	0.231
CO[C@H]1CCN(C(=O)c2ccc3oc(C)cc3c2)C[C@@]12CCCO2	93.08
CN(Cc1nncn1C)c1nccc(N2CCC(O)CC2)n1	2.442

Structure (SMILES)	Percent Effect [%]
CN1CCN(C(=O)CCc2cc(Br)cs2)CC1	-6.424
CCCNC(=O)C(C)Oc1ccc(F)cc1 (stereo unspecified)	-16.03
CC(C)c1nccc(C2CC(=O)Nc3n[nH]c(C4CCC4)c32)n1 (stereo unspecified)	111.7
Cc1nn(CCO)c(C)c1CNC1CCOc2ccccc21.Cl (stereo unspecified)	-2.726
Cc1nccn1C1CCCN(C(=O)c2ccc3c(c2)nc(C)n3C)C1 (stereo unspecified)	109.3
Cc1noc(NCc2cn(C)nc2-c2ccncc2)n1	86.63
Cn1c(=O)c2cc(C(=O)NCc3ccccn3)ccc2n(C)c1=O	80.97
O=C(O)[C@@H]1CN(Cc2c[nH]c(CC3CCCC3)n2)C[C@H]1c1ccccn1	-9.177
Cc1ccc(Cc2sc(NC(=O)C(C)S(C)(=O)=O)nc2C)cc1 (stereo unspecified)	-9.615
Cc1nc(CSCCC(=O)NCCNC(=O)OC(C)(C)C)cs1	-7.243
O=C(O)C(F)(F)F.O=C(c1cnccn1)N1CCN2C[C@H](OCc3ccccc3F)C[C@H]2C1	4.203
Cc1cc(C)cc(C(=O)NCCCNc2ncccn2)c1	-23.32
Cc1cc(CNc2ccc(CC(=O)N(C)c3ccccc3)cc2)no1	-7.262
CCn1cc(NC(=O)C2CCN(CCOC(C)C)CC2)cn1	-5.388
CCC(=O)Nc1ccc(C(C)NC(=O)COC)cc1 (stereo unspecified)	92.17
Cc1cccc(C2(CNC(=O)C(C)S(C)(=O)=O)CCCC2)c1 (stereo unspecified)	0.1525
Cn1c(Nc2cn[nH]c2)c(C#N)c(=O)n(C)c1=O	-4.688
CCn1nc2c(cc1=O)CN(CC(=O)N(C)c1nccs1)CC2	-28.1
CCOc1cc2c(cc1C(=O)O)CCC2	-16.22
COC(=O)N1CCc2ccccc2C1C(=O)NCc1cccs1 (stereo unspecified)	1.281
CNc1cc2c(nn1)CCN(C(=O)c1ccc3c(c1)OCO3)C2	105.8
Cc1cn2c(=O)c(-c3ccnc(N4CCC[C@@H]4CO)n3)cnc2s1	87.72
CN(C)S(=O)(=O)N1C[C@@H]2CN(Cc3ccoc3)CCO[C@@H]2C1.O=C(O)C(F)(F)F	-19.85
Cc1ccc(CN(Cc2cc(=O)n3cccc(C)c3n2)C(C)C)o1	2.311
COCCNC(=O)[C@H]1CO[C@H]2CCN(Cc3cccs3)C[C@H]2C1	107.4

Source: ChEMBL document CHEMBL3988442, “University of Dundee, Small-Polar-MMV Screening Library” (2021)
